gsp antag = qHTS for Antagonists of gsp, the Etiologic Mutation Responsible for Fibrous Dysplasia/McCune-Albright Syndrome: qHTS. gsp-mutant cells, cAMP HTRF, 30 min. Potency, µM (doses to about 76.9 µM), inactives show at the top dose activity change, negative = inhibition, most hits filed as inhibitors. 340,000 compounds, 0.4% hits; calls by dose curve; cell line not stated here;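 also: intracellular cAMP measured with PDE inhibitor Ro 20-1724 present during compound exposure; potency is read from the fitted curve at half-maximal effect; % is scaled to controls: 0 for no effect and ±100 for the full control effect; nearly all actives have a fitted effect of over 65% in size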
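Cells, 2000/well, grown 16–24 h in DMEM 10% FBS with 0.5 mg/ml G418, then compounds plus […] (300 uM addition stock), 30 min at 37C. cAMP read by HTRF (cAMP-d2 and anti-cAMP antibody-K in lysis buffer) after 30 min RT.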
RXFP1 antag = qHTS Assay for Antagonists of the Relaxin Receptor RXFP1. HEK293-RXFP1, relaxin-stimulated cAMP HTRF, 30 min; stronger effect = lower value. AID 1259400, 2018. activity change, negative = inhibition, % at 57.5 µM. Relaxin receptor 1 (Homo sapiens), Q9HBX9. 350,000 compounds, 0.59% hits;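 active = activity change of -60% or lower, but not beyond a set lower limit; inconclusive = change between -60% and -40%, or beyond the set limit; inactive = change above -40%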; also: % is scaled to controls: 0 for no effect and ±100 for the full control effect
Target sequence (Q9HBX9 whole entry, looked up): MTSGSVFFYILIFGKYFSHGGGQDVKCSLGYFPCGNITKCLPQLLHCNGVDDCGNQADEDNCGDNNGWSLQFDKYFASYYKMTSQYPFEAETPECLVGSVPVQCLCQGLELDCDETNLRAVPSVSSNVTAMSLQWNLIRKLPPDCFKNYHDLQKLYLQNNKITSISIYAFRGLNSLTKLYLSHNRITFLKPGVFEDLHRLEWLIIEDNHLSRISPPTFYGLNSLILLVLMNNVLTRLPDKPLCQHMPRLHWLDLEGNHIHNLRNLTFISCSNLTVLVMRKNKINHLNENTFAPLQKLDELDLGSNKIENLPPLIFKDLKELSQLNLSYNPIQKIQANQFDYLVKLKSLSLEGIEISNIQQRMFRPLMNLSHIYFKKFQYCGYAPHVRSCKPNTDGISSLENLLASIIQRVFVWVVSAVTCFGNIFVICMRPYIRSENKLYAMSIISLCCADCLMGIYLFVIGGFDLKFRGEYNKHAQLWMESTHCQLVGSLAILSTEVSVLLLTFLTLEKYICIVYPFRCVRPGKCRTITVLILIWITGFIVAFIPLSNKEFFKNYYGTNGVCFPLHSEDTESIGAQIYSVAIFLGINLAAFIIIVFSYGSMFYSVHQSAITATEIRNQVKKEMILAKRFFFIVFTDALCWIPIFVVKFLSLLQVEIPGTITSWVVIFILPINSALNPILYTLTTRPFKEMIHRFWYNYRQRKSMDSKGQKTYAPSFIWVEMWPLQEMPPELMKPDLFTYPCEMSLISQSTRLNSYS
gsp ag = qHTS for Agonist of gsp, the Etiologic Mutation Responsible for Fibrous Dysplasia/McCune-Albright Syndrome: qHTS; gsp mutant cells, cAMP HTRF, 30 min; 340,000 compounds, 0.13% hits; Potency, µM (doses to about 76.9 µM), for inactives: at the highest dose activation (cAMP increase), actives largely listed as activators; active = well fitted activation curve with a large enough effect; inconclusive = small, poorly fitted or top-dose-only effect, or another doubt; inactive = no such curve, though single readings can be large or run the other way; cell line not stated here;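 also: phosphodiesterase inhibitor Ro 20-1724 added with compounds to block cAMP breakdown; potency is read from the fitted curve at half-maximal effect; nearly all actives have a fitted effect of over 60% in size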
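Cells in DMEM/10% FBS with G418 were pretreated with compounds in DMSO plus […] (300 uM stock) for 30 min at 37C. cAMP was measured by HTRF (cAMP-d2 plus anti-cAMP antibody-K) after 30 min at room temperature.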
Akt phos inh = HTS Assay for Inhibitors of Akt Phophorylation: Primary Screen; activity change, % for hits at 50 µM; 360,000 compounds, 0.32% hits; Neuro2A IGF-stimulated pAkt S473 HTRF, 20 min; stronger effect = lower value; AID 651550, 2012; in the data active = activity change below about -80%; inconclusive = mostly about -51% to -80%; also: % is scaled to controls: 0 for no effect and ±100 for the full control effect
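Neuro2A cells in DMEM with 0.5% FBS, overnight at 37 deg C, given compound at single 50 µM final, then IGF (6 nM final) for 20 min at 37 deg C. Lysed; phospho-Akt Ser473 by HTRF after 24 h, 665/615 ratio.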
RXFP1 agonist = qHTS Assay for Agonists of the Relaxin Receptor RXFP1; Relaxin receptor 1 (Homo sapiens), Q9HBX9; HEK293T-RXFP1 cAMP TR-FRET, 30 min; response scale: percent of porcine relaxin response, buffer zero; Potency, µM (series often up to 57.5 µM), for inactives: at the top dose activation, actives largely listed as activators; 370,000 compounds, 0.3% hits; AID 2676, 2010; active = well fitted activation curve with a large enough effect; inconclusive = small, poorly fitted or top-dose-only effect; also: potency is read from the fitted curve at half-maximal effect; % is scaled to controls: 0 for no effect and ±100 for the full control effect; nearly all actives have a fitted effect of over 60% in size
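HEK293T cells stably expressing RXFP1 were pretreated with the PDE4 inhibitor Ro 20174, exposed to compounds for 30 min at 37C, lysed, and cAMP was read by TR-FRET. Data normalized to buffer (basal) and 29 nM porcine relaxin (100%).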
The depositor's hits bear a star; i = inactive; ? = inconclusive; / = no result given; + = active, no number; ! = repeats disagree; [ ] = remark or other dose. Most compounds without a hit are left out; they make up all but 1.2% or so of the library.

SMILES	gsp antag	RXFP1 antag	gsp ag	Akt phos inh	RXFP1 agonist
Cc1ccccc1/C=C1\Sc2ccc(C(=O)N3CCN(c4ccccn4)CC3)cc2N(C)C1=O	?	-5	-53%	i	0%
O=C(CCCc1ccccc1)c1ccc2c(c1)OCCO2	-7%	-20	-42%	-125%*	-1%
O=C(Cc1cccc2ccccc12)NC(NC(=S)Nc1ccccc1Cl)C(Cl)(Cl)Cl (stereo unspecified)	-16%	-63*	-29%	i	5%
Nc1nonc1-n1nnc(C(=O)N/N=C/c2ccc3c(c2)OCO3)c1-c1ccccc1	35µM*	-13	-5%[15.4 µM]	i	3%
CCCNC(=O)c1nnsc1S(=O)(=O)c1ccc(Cl)cc1	11%	-63*	7%[15.4 µM]	i	-3%
Cc1cc(SCC(=O)Nc2ccccc2)nc(C)n1	4%[15.4 µM]	-6	-4%	i	1%
CCn1c(=O)n(CC)c2cc(N3CCCC3)c(NC(=O)c3ccc(F)cc3)cc21	?	3	-18%	i	1%
O=c1ccc(=O)n(-c2ccccc2)[nH]1	1%	0	-18%[15.4 µM]	i	2%
COc1ccccc1-c1noc(-c2ccc(N3CCC(C)CC3)c([N+](=O)[O-])c2)n1	/	/	/	/	-2%
CCOc1ccccc1NC(=O)Cn1nnc2sc3c(c2c1=O)CCC(C(C)(C)C)C3 (stereo unspecified)	/	1	/	/	1%
COc1ccc(OCC(O)Cn2c(=N)n(CCN3CCCCC3)c3ccccc32)cc1 (stereo unspecified)	11%	2	6%	i	0%
Nn1c(SCC(=O)NC2CCCc3ccccc32)nnc1-c1cccs1 (stereo unspecified)	-2%	-7	-19%	-103%*	1%
Cn1c(=O)c2c(nc(SCC(=O)Nc3ccccc3F)n2Cc2ccccc2F)n(C)c1=O	/	-2	/	/	2%
CCCCOC(=O)c1ccc(NC(=O)CSc2nc3c(c(=O)[nH]2)CCCC3)cc1	/	-1	/	/	1%
COc1cccc(C2Nc3ccccc3C(=O)N2O)c1O (stereo unspecified)	-4%	-3	21%	-118%*	0%
O=C(Nc1cccc2ncccc12)c1cccc(F)c1	13%	-7	6%	-107%*	-2%
O=C1OC(NC(=O)c2ccccc2)C(n2cc(CO)nn2)=C1Cl (stereo unspecified)	9%	9	6%	-114%*	0%
CCCOc1ccc(NC(=O)CC2C(=O)N(CC)C(=S)N2CCNC(C)=O)cc1 (stereo unspecified)	10%	-2	8%[15.4 µM]	i	0%
O=C(Nc1ccc(N2CCN(c3ncccc3C(F)(F)F)CC2)nc1)c1cccs1	50µM*	-69*	3%[15.4 µM]	i	3%
CCOc1ccccc1NC(=O)N1C2CCCC1CC(NC(=O)C1CC1)C2 (stereo unspecified)	2%	-13	?	-88%*	0%
COc1cnn(-c2ccc(C)cc2)c(=O)c1SCc1ccccc1	32µM*	-6	?	i	-13%
Cc1ccc(Cl)cc1N1CCN(CCNC(=O)Nc2ccccc2Cl)CC1	/	/	/	/	2%
CCOc1ccc(OCC)c(NC(=O)CN(C)S(=O)(=O)c2ccc3[nH]c(=O)oc3c2)c1	/	-25	/	/	-3%
CCOC(=O)c1ccccc1NS(=O)(=O)c1c(-c2ccc(C)cc2)csc1C(=O)OC	/	-17	/	/	0%
Cc1cccc(C)c1NC(=O)Cn1cnc2c(=O)n(C)c(=O)n(C)c21	0%	-1	?	i	11%
SMILES	gsp antag	RXFP1 antag	gsp ag	Akt phos inh	RXFP1 agonist
O=C(Nc1ccc(OC(F)F)c(Cl)c1)c1cccc(OC(F)F)c1	40µM*	-21	12%	/	0%
Nc1nonc1-n1nnc(C(=O)N/N=C/c2cccnc2)c1CSc1ccccc1	-22%	-6	-81%	i	0%
O=Cc1ccc(N2CCCC2)c([N+](=O)[O-])c1	-15%	-19	3%[15.4 µM]	i	3%
CC(=O)c1c(C)[nH]c(C(=O)Nc2cccc(S(=O)(=O)N(C)c3ccccc3)c2)c1C	32µM*	-30	0%	i	-1%
O=C(CC1N=C2c3ccccc3N=C(SCc3ccc(Cl)cc3)N2C1=O)NCCc1ccccc1 (stereo unspecified)	/	-18	/	/	7%
C=C(C)Cn1c(-c2ccncc2)n[nH]c1=S	/	-67*	-19%[15.4 µM]	i	1%
COCCNC(=O)c1ccc(-n2c(-c3ccccc3)cc3c2CCC(C)C3)cc1 (stereo unspecified)	/	-71*	/	/	-2%
COc1ccc(Nc2c(-c3ccc(C)o3)nc3cc(C)ccn23)cc1	/	18	/	/	15%
COc1ccc(/C=C/C(=O)Nc2ccc(C)c(S(=O)(=O)N3CCOCC3)c2)cc1	32µM*	/	/	i	/
Cc1nc2c(C(=O)N(C)Cc3ccccc3)c[nH]n2c(=O)c1Cc1ccc(Cl)cc1	/	/	/	/	0%
Cc1c(OCc2ccccc2)c(=O)ccn1Cc1ccc(Cl)cc1	6%	-14	0%	-115%*	2%
O=C(O)/C=C/C(=O)Nc1ccc(C2(c3ccc(NC(=O)/C=C/C(=O)O)cc3)c3ccccc3-c3ccccc32)cc1	1%	-61*	-19%	i	0%
CCOC(=O)c1cccc(NC(=O)N2CC(CC)Sc3ccccc32)c1 (stereo unspecified)	/	-32	/	/	1%
Cc1cc(C)cc(NS(=O)(=O)c2ccc3c(c2)c(=O)n(C)c(=O)n3C)c1	1%	7	25µM*	i	26%
Cc1cc(C(=O)CSc2nc3ccccc3c(=O)n2C)c(C)n1Cc1ccc2c(c1)OCO2	?	-21	-10%	-109%*	20µM*
COC(=O)c1ccc(COc2ncnc3ccccc23)o1	13%	8	14%[15.4 µM]	i	16µM*
COC(=O)c1cc(Nc2nc3ccccc3nc2NS(=O)(=O)c2ccc(C)cc2)ccc1Cl	/	/	/	/	1%
CC1=C2C(CCS2(=O)=O)CC2(C1)C(=O)OC(C)(C)OC2=O (stereo unspecified)	14%	-6	-29%	-82%*	0%
Cc1cc(C)cc(NC(=O)CSc2nc(-c3ccccc3)c3cc(F)ccc3n2)c1	/	0	/	/	5%
Cc1ccc(NC(=O)C2CCCN(c3ncnc4onc(C)c34)C2)cc1Cl (stereo unspecified)	/	-12	/	/	-1%
CC1=NN(c2ccccc2)C(=O)/C1=C/C=C/c1ccc(N(C)C)cc1	35µM*	-21	5%	i	-19%
